According to the supplement of paper PMC7724964:

Tests used:
Assay in all cases: phage ELISA signal ratio (GST-PRM binding over GST background); higher = stronger binding of peptide-phage to the PRM
[1] = target: T1, PPWD1 486-646 Pro_isomerase (domain begin residue: 486, domain end residue: 646), Q96BP3
T1 chain: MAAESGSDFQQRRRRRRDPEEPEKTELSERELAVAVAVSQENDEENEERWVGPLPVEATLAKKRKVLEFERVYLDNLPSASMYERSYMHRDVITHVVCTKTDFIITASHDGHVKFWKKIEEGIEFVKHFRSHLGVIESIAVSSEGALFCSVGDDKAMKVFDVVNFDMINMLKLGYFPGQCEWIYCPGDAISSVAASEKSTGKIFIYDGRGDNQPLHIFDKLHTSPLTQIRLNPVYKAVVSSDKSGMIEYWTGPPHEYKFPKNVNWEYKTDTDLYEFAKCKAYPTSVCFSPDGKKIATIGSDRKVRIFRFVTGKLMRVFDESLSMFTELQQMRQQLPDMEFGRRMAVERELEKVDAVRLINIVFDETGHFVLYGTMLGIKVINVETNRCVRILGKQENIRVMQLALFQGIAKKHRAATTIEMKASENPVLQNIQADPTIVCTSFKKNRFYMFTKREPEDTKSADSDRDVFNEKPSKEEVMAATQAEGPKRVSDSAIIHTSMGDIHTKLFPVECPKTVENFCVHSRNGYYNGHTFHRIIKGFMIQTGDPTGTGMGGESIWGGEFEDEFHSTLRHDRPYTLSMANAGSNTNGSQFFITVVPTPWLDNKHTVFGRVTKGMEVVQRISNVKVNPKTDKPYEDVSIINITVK
Outline: (§1)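 Approximately 48 individual clones from selection rounds 4 and 5 were tested by phage ELISA, and those scoring positive were sequenced. They came from five rounds of selecting an M13 phage library of randomized, cysteine-free, glycine-flanked hexadecapeptides on the gene-8 major coat protein against human peptide recognition domains fused to the C-terminus of glutathione S-transferase (GST) in 96-well plates. Each figure in the table is the ELISA signal on the GST-domain fusion relative to the signal on GST alone.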

[2] = target: PPIE 138-301 Pro_isomerase (domain begin residue: 138, domain end residue: 301), Q9UNP9
Chain of PPIE 138-301 Pro_isomerase (domain begin residue: 138, domain end residue: 301), Q9UNP9 (Q9UNP9 whole entry): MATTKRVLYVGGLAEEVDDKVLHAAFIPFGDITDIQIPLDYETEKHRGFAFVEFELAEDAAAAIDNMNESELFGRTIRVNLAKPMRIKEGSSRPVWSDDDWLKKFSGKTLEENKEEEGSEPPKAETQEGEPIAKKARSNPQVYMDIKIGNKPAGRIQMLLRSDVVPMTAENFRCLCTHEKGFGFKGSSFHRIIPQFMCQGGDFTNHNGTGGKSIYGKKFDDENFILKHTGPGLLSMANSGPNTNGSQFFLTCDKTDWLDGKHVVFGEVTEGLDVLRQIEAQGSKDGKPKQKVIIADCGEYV
Outline: as §1

[3] = target: T2, RALA 11-183 Ras (domain begin residue: 11, domain end residue: 183), P11233
T2 chain: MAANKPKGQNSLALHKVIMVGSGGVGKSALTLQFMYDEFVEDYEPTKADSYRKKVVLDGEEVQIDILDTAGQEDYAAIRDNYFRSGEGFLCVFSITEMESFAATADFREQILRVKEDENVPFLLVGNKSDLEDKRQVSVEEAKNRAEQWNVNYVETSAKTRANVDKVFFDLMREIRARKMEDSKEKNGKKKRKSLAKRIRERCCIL
Outline: as §1

[4] = target: RANBP1 39-170 Ran_BP1 (domain begin residue: 39, domain end residue: 170), P43487
Chain of RANBP1 39-170 Ran_BP1 (domain begin residue: 39, domain end residue: 170), P43487 (P43487 whole entry): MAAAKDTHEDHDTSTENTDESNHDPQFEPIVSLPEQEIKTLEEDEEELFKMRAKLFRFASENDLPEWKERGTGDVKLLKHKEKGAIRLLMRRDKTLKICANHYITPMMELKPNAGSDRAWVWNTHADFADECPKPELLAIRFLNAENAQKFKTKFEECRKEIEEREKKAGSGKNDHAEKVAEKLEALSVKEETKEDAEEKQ
Outline: as §1

[5] = target: T3, PUF60 460-559 RRM_3 (domain begin residue: 460, domain end residue: 559), Q9UHX1
T3 chain: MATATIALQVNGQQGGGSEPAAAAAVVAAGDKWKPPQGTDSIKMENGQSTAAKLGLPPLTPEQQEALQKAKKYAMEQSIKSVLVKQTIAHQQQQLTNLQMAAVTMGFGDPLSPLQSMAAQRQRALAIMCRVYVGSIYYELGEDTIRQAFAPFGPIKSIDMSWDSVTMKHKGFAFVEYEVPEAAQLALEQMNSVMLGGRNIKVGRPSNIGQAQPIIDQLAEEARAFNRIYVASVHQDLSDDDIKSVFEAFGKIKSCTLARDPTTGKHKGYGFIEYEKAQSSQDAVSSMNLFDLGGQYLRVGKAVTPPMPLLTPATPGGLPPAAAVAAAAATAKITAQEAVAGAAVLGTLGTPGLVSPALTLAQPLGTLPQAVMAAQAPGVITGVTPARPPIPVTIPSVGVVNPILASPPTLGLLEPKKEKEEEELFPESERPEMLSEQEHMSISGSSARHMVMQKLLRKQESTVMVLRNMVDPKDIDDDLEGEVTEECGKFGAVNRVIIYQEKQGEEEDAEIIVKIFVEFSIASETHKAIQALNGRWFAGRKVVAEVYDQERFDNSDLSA
Outline: as §1

[6] = target: T4, RAB5A 15-188 Ras (domain begin residue: 15, domain end residue: 188), P20339
T4 chain: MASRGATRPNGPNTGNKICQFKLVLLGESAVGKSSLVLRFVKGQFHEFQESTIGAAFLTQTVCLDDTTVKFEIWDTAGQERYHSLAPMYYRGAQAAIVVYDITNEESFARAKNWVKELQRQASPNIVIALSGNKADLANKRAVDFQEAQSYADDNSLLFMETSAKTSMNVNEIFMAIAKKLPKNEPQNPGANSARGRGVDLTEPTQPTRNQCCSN
Outline: as §1

[7] = target: T5, PPARG 233-505 Hormone_recep (domain begin residue: 233, domain end residue: 505), P37231
T5 chain: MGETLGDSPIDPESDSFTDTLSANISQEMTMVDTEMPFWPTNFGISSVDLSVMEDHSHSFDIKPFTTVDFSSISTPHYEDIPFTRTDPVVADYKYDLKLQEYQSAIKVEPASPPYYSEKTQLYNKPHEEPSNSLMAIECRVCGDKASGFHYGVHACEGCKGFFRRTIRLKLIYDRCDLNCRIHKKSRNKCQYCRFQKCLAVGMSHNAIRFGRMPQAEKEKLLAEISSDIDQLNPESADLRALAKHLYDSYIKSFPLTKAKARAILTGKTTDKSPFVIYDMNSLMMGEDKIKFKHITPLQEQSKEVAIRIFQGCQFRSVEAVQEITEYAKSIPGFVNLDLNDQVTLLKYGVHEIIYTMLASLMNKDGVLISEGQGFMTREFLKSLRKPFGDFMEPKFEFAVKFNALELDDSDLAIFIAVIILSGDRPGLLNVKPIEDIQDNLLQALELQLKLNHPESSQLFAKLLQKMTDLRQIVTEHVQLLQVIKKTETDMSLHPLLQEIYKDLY
Outline: as §1

Binder: AVSWGPQWHDFQWALM
- phage ELISA signal ratio [1]: 8.34

Binder: EPTFGPQPQVFFSTNP
- phage ELISA signal ratio [2]: 17

Binder: LTHEQMLWQLMDALSE
- phage ELISA signal ratio [3]: 19.4

Binder: WDVALPQEIVWELADK
- phage ELISA signal ratio [4]: 7.66

Binder: HEMFGPQEQSQHMMEW
- phage ELISA signal ratio [2]: 4.73

Binder: WEHLYPWMIPLPGTGV
- phage ELISA signal ratio [4]: 6.24

Binder: YGMRLPEASQMETWFL
- phage ELISA signal ratio [4]: 6.18

Binder: WELALPAEHHEHYWSN
- phage ELISA signal ratio [4]: 4.36

Binder: MNWGEMWDVRDDQVMV
- phage ELISA signal ratio [5]: 7.64

Binder: WRMELPVQNHMEVMDL
- phage ELISA signal ratio [4]: 6.12

Binder: ENHVPWVPEARWTTPQ
- phage ELISA signal ratio [2]: 7.51

Binder: WDLAEWEMIWQDYMNH
- phage ELISA signal ratio [6]: 5.62

Binder: PMTWEMWQIDSAQQTV
- phage ELISA signal ratio [2]: 8.08

Binder: ESWGPMEQHSYTEQTE
- phage ELISA signal ratio [2]: 5.43

Binder: LYQEVFEYQGWLCMDL
- phage ELISA signal ratio [3]: 32.5

Binder: SDVYGPHAHPVHYQDE
- phage ELISA signal ratio [2]: 8.93

Binder: VYDFIGPQPQTNMASI
- phage ELISA signal ratio [2]: 21.8

Binder: VSDMRGVPDSFMDVWD
- phage ELISA signal ratio [4]: 5.06

Binder: LHPMLTDMLAPNHMEV
- phage ELISA signal ratio [7]: 18.6

Binder: GTEWWQQMALPPDVVV
- phage ELISA signal ratio [4]: 7.62

Binder: WSSKWDVIDKDYGIMH
- phage ELISA signal ratio [5]: 7.28

Binder: WLVPLPWEETWQNMSL
- phage ELISA signal ratio [4]: 5.79

Binder: NKWDMEHWDTEYRSPV
- phage ELISA signal ratio [5]: 4.03

Binder: PLMMPPEPHWVVNLGI
- phage ELISA signal ratio [2]: 10.5

Binder: PESWWESWMMDHEWGS
- phage ELISA signal ratio [7]: 24.5

Binder: TQGKWDMQPTDMHYLS
- phage ELISA signal ratio [5]: 13.2

Binder: SRWDQQPGQWIKLSEN
- phage ELISA signal ratio [5]: 12

Binder: DHGWWMLNSNFLPVVP
- phage ELISA signal ratio [4]: 9.28

Binder: WDMTLPVLTNHELAYL
- phage ELISA signal ratio [4]: 9.02
